The panel holds about 83,000 compounds, 20% with a hit somewhere; the sample as a whole holds those more often.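 Values shown are percent growth following 48 h exposure of cells in 96-well plates to a single concentration of compound; below 10 was considered active.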 A number with no mark means an inactive call. The source made the active and inactive calls.

Test systems include DU-145 prostate; K-562 leukemia; MDA-MB-231 breast; RXF 393 renal; SF-268 CNS; SF-295 CNS; SF-539 CNS; UACC-257 melanoma; M14 melanoma; MALME-3M melanoma.
Holding throughout (test): NCI-60 one-dose screen, 48 h (100 = growth as untreated, 0 = no growth, -100 = all killed)
Common to all, as to conditions: 10 µM unless noted

In the case of `COc1nc2c(c(=O)n1C)CN(Cc1ccccc1)C=N2`, the growth in the test with DU-145 prostate is 114%; with K-562 leukemia, 93.2%; in the test on MDA-MB-231 breast it was 119%; with RXF 393 renal, 109%; in the test on SF-268 CNS, 106%; in the test on SF-295 CNS it was 109%. Besides, the growth in the test on SF-539 CNS was 116%; in the test on UACC-257 melanoma, 94.9%; in the test on M14 melanoma, 101%.
In the case of `Cc1cc(N[C@@H]2CCC[C@H](Nc3ccnc4cc(Cl)ccc34)C2)nc(N2CCCCCC2)n1`, the growth in the test with DU-145 prostate is -6.21% (active); in the test with MALME-3M melanoma it was -86.4% (active); in the test on MDA-MB-231 breast it was -85.8% (active); in the test on RXF 393 renal, -80.6% (active); in the test with SF-268 CNS, -66.2% (active); in the test on SF-295 CNS, -76.1% (active). Further, the growth in the test on SF-539 CNS was -93% (active); with UACC-257 melanoma it was -76.5% (active); in the test with M14 melanoma, -89.2% (active).
Turning to `CCN1CCN(c2nc(NCCNc3ccnc4cc(Cl)ccc34)c3ccccc3n2)CC1`, the growth in the test on DU-145 prostate was 33.9%; with MALME-3M melanoma, -78% (active); in the test with MDA-MB-231 breast, -73% (active); in the test with RXF 393 renal it was -39% (active); in the test on SF-268 CNS it was 27.2%; in the test on SF-295 CNS, -41.9% (active). The figures for the growth with SF-539 CNS, with UACC-257 melanoma and in the test on M14 melanoma were -71.2% (active), 57.9% and -76.6% (active), respectively.
Take `C=C1C(=O)O[C@H]2[C@H]1CC/C(C=Nc1ccc(C(F)(F)F)cc1N)=C\CC[C@@]1(C)O[C@@H]21`: the growth in the test on DU-145 prostate is 17.4%; with MALME-3M melanoma, -13.3% (active); in the test with MDA-MB-231 breast, -26.4% (active); in the test on RXF 393 renal it was -35.5% (active); in the test with SF-268 CNS, 23.7%; in the test on SF-295 CNS it was 45.4%. For the same compound, the growth with SF-539 CNS was -7.2% (active); in the test on UACC-257 melanoma it was 13%; with M14 melanoma, 5.33% (active).
For `CCOC(=O)c1sc(Nc2ccc(Cl)cc2)nc1C`, the growth in the test with DU-145 prostate was 35.5%; in the test with MALME-3M melanoma, 36.7%; in the test with MDA-MB-231 breast, 1.04% (active); in the test with RXF 393 renal, 10.9%; with SF-268 CNS it was 30%; with SF-295 CNS it was 16.3%. For the same compound, the figures for the growth in the test with SF-539 CNS, with UACC-257 melanoma and in the test on M14 melanoma were 25.3%, 7.95% (active) and 12.9%, respectively.
As to `COc1ccc(Nc2cc(C)nc(N3CCN(c4ccnc5cc(Cl)ccc45)CC3)n2)cc1`, the growth in the test on DU-145 prostate was 58%; in the test with K-562 leukemia, 10.1%; in the test with MDA-MB-231 breast, 17.7%; with RXF 393 renal, 51.4%; with SF-268 CNS, 52.6%; with SF-295 CNS, 15.9%. Moreover, the figures for the growth in the test on SF-539 CNS, with UACC-257 melanoma and in the test on M14 melanoma were 54.7%, 62.6% and 27.3%, respectively.
As to `COC(=O)[C@@H]1CCCN1C(=O)[C@@H]1CCCN1C(=O)[C@H](Cc1ccccc1)NC(=S)Nc1cc(C(F)(F)F)cc(C(F)(F)F)c1`, the growth in the test on DU-145 prostate was 40.4%; in the test with MALME-3M melanoma, 94.8%; in the test on MDA-MB-231 breast, 62.8%; in the test with RXF 393 renal, 83.8%; in the test on SF-268 CNS, 35%; with SF-295 CNS, 92.9%. For the same compound, the growth in the test on SF-539 CNS is 94%; in the test with UACC-257 melanoma, 11.8%.
In the case of `COc1ccc(CN2c3ccccc3Oc3ccccc32)cc1F`, the growth with DU-145 prostate is 95.9%; with MALME-3M melanoma it was 59.2%; in the test on MDA-MB-231 breast, 53.1%; in the test with RXF 393 renal, 84.5%; with SF-268 CNS it was 84.7%; in the test with SF-295 CNS, 33%. The growth was 64.7% in the test on SF-539 CNS and 58.9% in the test on UACC-257 melanoma.
As to `O=[N+]([O-])c1ccc2c(c1)Cc1cc(F)ccc1-2`, the growth with DU-145 prostate is 114%; in the test on MALME-3M melanoma it was 109%; with MDA-MB-231 breast, 112%; in the test on RXF 393 renal, 103%; with SF-268 CNS, 111%; with SF-295 CNS, 96.5%. For the same compound, the figures for the growth in the test on SF-539 CNS and with UACC-257 melanoma were 109% and 87.1%, respectively.
Consider `O=C(COc1cccc(/C=C2\COc3ccc(Cl)cc3C2=O)c1)c1ccc(Cl)cc1`, for which the growth was 124% in the test with DU-145 prostate; 13.1% in the test with K-562 leukemia; 77.5% in the test on MALME-3M melanoma; 67.8% with MDA-MB-231 breast; 94.4% with SF-268 CNS; 120% with SF-295 CNS. Moreover, the figures for the growth in the test on SF-539 CNS and in the test with UACC-257 melanoma were 87% and 104%, respectively.
Consider `COc1ccc(CN2c3ccccc3Oc3ccccc32)cc1O`, for which the growth was 36.8% in the test on DU-145 prostate; 45.1% with MALME-3M melanoma; 56.6% in the test on MDA-MB-231 breast; 50.1% in the test on RXF 393 renal; 57.4% in the test with SF-268 CNS; 14.5% in the test on SF-295 CNS. In addition, the growth is 16.3% in the test with SF-539 CNS, 39.1% with UACC-257 melanoma and 18% with M14 melanoma.
Take `COc1ccc(SC2c3ccc(C)cc3Oc3nc(N)c(C#N)c(N)c32)cc1` (stereo unspecified): the growth in the test with DU-145 prostate was -88.3% (active); with MALME-3M melanoma, -87.6% (active); with MDA-MB-231 breast it was -86.5% (active); with RXF 393 renal, -69.2% (active); with SF-268 CNS, 2.01% (active); in the test with SF-295 CNS, 44.8%. Further, the growth in the test on SF-539 CNS is -75.4% (active); with UACC-257 melanoma it was -74.8% (active); with M14 melanoma it was -76.5% (active).
In the case of `C/C1=C\CC[C@@]2(C)O[C@H]2[C@H]2OC(=O)C(CN3CCN(CC4C(=O)O[C@H]5[C@H]4CC/C(C)=C/CC[C@@]4(C)O[C@@H]54)CC3)[C@@H]2CC1` (stereo partly specified), the growth in the test with DU-145 prostate is 60.6%; in the test on MALME-3M melanoma, 101%; with MDA-MB-231 breast it was 87.1%; in the test on RXF 393 renal, 94.6%; with SF-268 CNS, 104%; in the test with SF-295 CNS it was 103%. Further, the values for the growth in the test on SF-539 CNS, in the test on UACC-257 melanoma and with M14 melanoma were 90.5%, 83.5% and 93.1%, respectively.
For the compound `C=C1C(=O)O[C@H]2[C@H]1CC/C(COC(=O)NCCc1ccc(OC)c(OC)c1)=C\CC[C@@]1(C)O[C@@H]21`, the growth in the test on DU-145 prostate is 39.5%; in the test on MALME-3M melanoma, 63.3%; in the test with MDA-MB-231 breast, 58%; in the test on RXF 393 renal, 34.7%; in the test on SF-268 CNS, 80.3%; in the test on SF-295 CNS, 95.8%. Further, the values for the growth with SF-539 CNS, in the test on UACC-257 melanoma and in the test with M14 melanoma were 47.2%, 62.9% and 65.7%, respectively.
In the case of `CN1CCN(c2nc(NCCCNc3ccnc4cc(Cl)ccc34)c3ccccc3n2)CC1`, the growth in the test with DU-145 prostate was 59.8%; in the test on MALME-3M melanoma, -66.3% (active); in the test with MDA-MB-231 breast, -8.42% (active); with RXF 393 renal, 43.3%; in the test on SF-268 CNS, 66.2%; with SF-295 CNS, 62.5%. For the same compound, the growth is -71% (active) in the test on SF-539 CNS, 17.7% in the test on UACC-257 melanoma and -85.6% (active) in the test with M14 melanoma.

The record behind these values is PubChem BioAssay (NCI).
